PubChem BioAssay (NCI)
The panel holds about 83,000 compounds, 20% with a hit somewhere; the sample as a whole holds those more often.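 Negative percent growth values reflect cell death: -40 means 40% of the cells present at the start died, and -100 means all died.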 Activity calls are given as the source filed them. Rule for the calls: active = growth percent below 10; inactive = the rest.

How the values were obtained:
Assay in all cases: NCI-60 one-dose screen, 48 h (100 = growth as untreated, 0 = no growth, -100 = all killed)
Details in all cases: 10 µM
NCI-H23 lung = tested on: NCI-H23 lung
NCI-H226 lung = tested on: NCI-H226 lung
NCI-H322M lung = tested on: NCI-H322M lung
HOP-62 NSCLC = tested on: HOP-62 NSCLC
NCI-H460 lung = tested on: NCI-H460 lung
HOP-92 NSCLC = tested on: HOP-92 NSCLC
NCI-H522 lung = tested on: NCI-H522 lung
A549/ATCC NSCLC = tested on: A549/ATCC NSCLC
786-0 renal = tested on: 786-0 renal
COLO 205 colon = tested on: COLO 205 colon
DU-145 prostate = tested on: DU-145 prostate
MALME-3M melanoma = tested on: MALME-3M melanoma
MDA-MB-231 breast = tested on: MDA-MB-231 breast
RXF 393 renal = tested on: RXF 393 renal
SF-268 CNS = tested on: SF-268 CNS
SF-295 CNS = tested on: SF-295 CNS
SF-539 CNS = tested on: SF-539 CNS
UACC-257 melanoma = tested on: UACC-257 melanoma
M14 melanoma = tested on: M14 melanoma

Measured: growth

COc1ccc2[nH]c(O)c(N=NC(=O)COc3ccc(NC(=O)Nc4ccc(Cl)cc4)cc3)c2c1
active: NCI-H23 lung -40.4% | NCI-H226 lung -38.5% | HOP-62 NSCLC -41.1% | NCI-H460 lung -48.6% | HOP-92 NSCLC -32.5% | COLO 205 colon -1.56% | MALME-3M melanoma -14.4% | MDA-MB-231 breast -69.9% | SF-268 CNS -10.3% | SF-539 CNS -39% | M14 melanoma -27.2%
inactive: NCI-H322M lung 67.8% | NCI-H522 lung 26.7% | A549/ATCC NSCLC 29.4% | 786-0 renal 21.4% | DU-145 prostate 18.5% | RXF 393 renal 44.1% | SF-295 CNS 14% | UACC-257 melanoma 51.8%

CCN1CCN(c2ccc(NC(=O)Nc3ccc4c(c3F)CCN4c3ccnc(C(=O)NC)c3)cc2C(F)(F)F)CC1
inactive: NCI-H226 lung 95% | NCI-H322M lung 90.5% | HOP-92 NSCLC 82.3% | NCI-H522 lung 110% | COLO 205 colon 120% | UACC-257 melanoma 99.3%
active: NCI-H23 lung -79.4% | HOP-62 NSCLC -49.3% | NCI-H460 lung -87.6% | A549/ATCC NSCLC -81.4% | 786-0 renal -95.9% | DU-145 prostate -91.2% | MALME-3M melanoma -94.3% | MDA-MB-231 breast -88.9% | RXF 393 renal -93% | SF-268 CNS -64.2% | SF-295 CNS -74.1% | SF-539 CNS -100% | M14 melanoma -92.6%

c1ccc(C(=C(c2ccc(OCCN3CCCCC3)cc2)c2ccc(OCCN3CCCCC3)cc2)C2CCCC2)cc1
active: NCI-H23 lung -81% | NCI-H226 lung -15.5% | HOP-62 NSCLC -10.9% | NCI-H460 lung -55.4% | HOP-92 NSCLC -61% | NCI-H522 lung -42.2% | A549/ATCC NSCLC -17.9% | 786-0 renal -33.3% | COLO 205 colon -92.6% | DU-145 prostate -45.2% | MALME-3M melanoma -95.2% | MDA-MB-231 breast -94.4% | SF-268 CNS -61% | SF-295 CNS -63.8% | SF-539 CNS -96.4% | UACC-257 melanoma -34.2% | M14 melanoma -44.4%
inactive: NCI-H322M lung 39.8% | RXF 393 renal 29.1%

COc1ccc2[nH]c(O)c(N=NC(=O)c3cc(-c4ccc(C)cc4)nc4ccccc34)c2c1
inactive: NCI-H23 lung 86% | NCI-H226 lung 90.6% | NCI-H322M lung 102% | HOP-62 NSCLC 102% | NCI-H460 lung 95.8% | HOP-92 NSCLC 97.8% | NCI-H522 lung 99.5% | A549/ATCC NSCLC 87.2% | 786-0 renal 97.2% | COLO 205 colon 112% | DU-145 prostate 90.8% | MALME-3M melanoma 103% | MDA-MB-231 breast 98.3% | RXF 393 renal 92.4% | SF-268 CNS 80.2% | SF-295 CNS 108% | SF-539 CNS 92.3% | UACC-257 melanoma 91.2% | M14 melanoma 99.1%

O=C(COc1ccc(NC(=O)Nc2ccc(Cl)cc2)cc1)N=Nc1c(O)[nH]c2ccc([N+](=O)[O-])cc12
inactive: NCI-H23 lung 21.4% | NCI-H226 lung 22.4% | NCI-H322M lung 53.3% | HOP-62 NSCLC 35.7% | NCI-H460 lung 17.5% | A549/ATCC NSCLC 105% | 786-0 renal 53.6% | COLO 205 colon 23% | DU-145 prostate 60.3% | MALME-3M melanoma 12.1% | RXF 393 renal 73.1% | SF-268 CNS 19.5% | SF-295 CNS 87.3% | SF-539 CNS 16.5% | UACC-257 melanoma 74.9% | M14 melanoma 21.2%
active: HOP-92 NSCLC -36.2% | NCI-H522 lung 8.06% | MDA-MB-231 breast -44.7%

CN1CCN(c2ccc(Nc3nc(NCCNC(=O)c4ccc(C(F)(F)F)cc4)c4sccc4n3)cc2)CC1
active: HOP-92 NSCLC -15.3% | 786-0 renal -56.6% | COLO 205 colon -87.6% | MALME-3M melanoma -100% | MDA-MB-231 breast -36.1% | RXF 393 renal -82.2% | SF-295 CNS -62.7% | SF-539 CNS -99.7% | UACC-257 melanoma -93.4% | M14 melanoma -54.4%
inactive: NCI-H23 lung 49.3% | NCI-H226 lung 72.3% | NCI-H322M lung 28.3% | HOP-62 NSCLC 19.4% | NCI-H460 lung 16.7% | NCI-H522 lung 24.6% | A549/ATCC NSCLC 28.1% | DU-145 prostate 45.7% | SF-268 CNS 21.8%

CN1CCN(c2ccc(Nc3nc(NCCCNC(=O)c4ccc(Cl)cc4)c4sccc4n3)cc2)CC1
inactive: NCI-H23 lung 81.9% | NCI-H226 lung 79.3% | NCI-H322M lung 91.3% | HOP-62 NSCLC 91.9% | NCI-H460 lung 88.9% | HOP-92 NSCLC 34.1% | NCI-H522 lung 103% | A549/ATCC NSCLC 87.8% | COLO 205 colon 92.5% | DU-145 prostate 84.2% | MALME-3M melanoma 72.6% | MDA-MB-231 breast 61.1% | RXF 393 renal 37.6% | SF-268 CNS 77% | SF-295 CNS 98% | SF-539 CNS 18.7% | UACC-257 melanoma 71.9% | M14 melanoma 68.6%
active: 786-0 renal -4.27%

C[C@H]1[C@H](C)CC[C@]2(COC(=O)CCC(=O)NCC#CCN3CCNCC3)CC[C@]3(C)C(=CC[C@@H]4[C@@]5(C)CCCNC(C)(C)[C@@H]5CC[C@]43C)[C@H]12
active: NCI-H460 lung 9.64% | COLO 205 colon -76.9% | MALME-3M melanoma -38.7% | M14 melanoma -16.7%
inactive: NCI-H23 lung 44.1% | NCI-H226 lung 75.6% | NCI-H322M lung 77.2% | HOP-62 NSCLC 60.8% | HOP-92 NSCLC 14.4% | NCI-H522 lung 59% | A549/ATCC NSCLC 51.6% | 786-0 renal 55.1% | DU-145 prostate 74.4% | MDA-MB-231 breast 43.4% | RXF 393 renal 50.3% | SF-268 CNS 77.1% | SF-295 CNS 28.1% | SF-539 CNS 41.9% | UACC-257 melanoma 26.3%
